Test results published in PubChem BioAssay (NCATS).
Inconclusive results are not listed. The source made the active and inactive calls. Calls follow the shape of the dose curve; as a rule, active = well fitted curve in the direction sought with a large enough effect; inconclusive = small, poorly fitted or top-dose-only effect, or another doubt; inactive = no such curve, though single readings can be large; an effect the other way counts as inactive or inconclusive.

Key:
[1] = system: HACAT; test: qHTS assay to identify novel small-molecules to repurpose for Merkel cell carcinoma treatment (AID 1296009); conditions: MCC and control cell lines, CellTiter-Glo viability, 72 h; at 44.8 µM (top of the series) unless noted; also: nearly all actives have a fitted effect of over 60% in size
In short: (§1)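 Cell viability measured by CellTiter-Glo following 72 hr compound treatment at 37 degree celsius, with NPC and MIPE libraries tested in 8- and 11-point concentration series.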

[2] = system: NIH3T3; test: as above; conditions: MCC and control cell lines, CellTiter-Glo viability, 72 h; at 44.8 µM (top of the series) unless noted
In short: as §1

[3] = system: C33A; test: Primary qHTS to identify gynecologic anti-cancer compounds using libraries of approved drugs and bioactive compounds (AID 1345084); conditions: Gynecologic cancer cell panel viability, ATPlite luminescence, 48 h; series mostly up to 57.5 µM; also: % is scaled to controls: 0 for no effect and ±100 for the full control effect; nearly all actives have a fitted effect of over 55% in size
In short: (§2)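 In this quantitative HTS, cell killing is estimated from loss of ATP-dependent luciferase light. Cells see five compound concentrations over a 48 h exposure.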

[4] = system: CAOV3; test: as above; conditions: Gynecologic cancer cell panel viability, ATPlite luminescence, 48 h; series mostly up to 57.5 µM
In short: as §2

[5] = system: CASKI; test: as above; conditions: Gynecologic cancer cell panel viability, ATPlite luminescence, 48 h; series mostly up to 57.5 µM
In short: as §2

[6] = system: Es-2; test: as above; conditions: Gynecologic cancer cell panel viability, ATPlite luminescence, 48 h; series mostly up to 57.5 µM
In short: as §2

[7] = system: HeLa; test: as above; conditions: Gynecologic cancer cell panel viability, ATPlite luminescence, 48 h; series mostly up to 57.5 µM
In short: as §2

[8] = system: Hek293T; test: as above; conditions: Gynecologic cancer cell panel viability, ATPlite luminescence, 48 h, control line for the selectivity index; series mostly up to 57.5 µM
In short: as §2

[9] = system: JEG-3; test: as above; conditions: Gynecologic cancer cell panel viability, ATPlite luminescence, 48 h; series mostly up to 57.5 µM
In short: as §2

[10] = system: OV90; test: as above; conditions: Gynecologic cancer cell panel viability, ATPlite luminescence, 48 h; series mostly up to 57.5 µM
In short: as §2

[11] = system: PA-1; test: as above; conditions: Gynecologic cancer cell panel viability, ATPlite luminescence, 48 h; series mostly up to 57.5 µM
In short: as §2

[12] = system: SKOV3; test: as above; conditions: Gynecologic cancer cell panel viability, ATPlite luminescence, 48 h; series mostly up to 57.5 µM
In short: as §2

[13] = system: Tov-21-G; test: as above; conditions: Gynecologic cancer cell panel viability, ATPlite luminescence, 48 h; series mostly up to 57.5 µM
In short: as §2

[14] = system: Tov112D; test: as above; conditions: Gynecologic cancer cell panel viability, ATPlite luminescence, 48 h; series mostly up to 57.5 µM
In short: as §2

C[C@@H]1O[C@@H](OC(=O)Cc2ccccc2)[C@H](O)[C@H](O)[C@H]1O
inactive: outcome [1] | outcome [2] | Potency [3] | Potency [4] | outcome [5] | Potency [6] | Potency [7] | Potency [8] | Potency [9] | Potency [10] | Potency [11] | Potency [12] | Potency [13] | Potency [14]

CCC(C)C(N)C(=O)NCCN1CCOCC1 (centres undefined)
inactive: outcome [1] | outcome [2] | Potency [3] | Potency [4] | outcome [5] | Potency [6] | Potency [7] | Potency [8] | Potency [9] | Potency [10] | Potency [11] | Potency [12] | Potency [13] | Potency [14]

C=C1CCC2C(C)(C)CC(=O)CC2(C)C1CCC(C)CCO (centres undefined)
inactive: outcome [1] | outcome [2] | Potency [3] | Potency [4] | outcome [5] | Potency [6] | Potency [7] | Potency [8] | Potency [9] | Potency [10] | Potency [11] | Potency [12] | Potency [13] | Potency [14]

CC(=O)OC1C(O)/C(C)=C\C2C(OC(=O)c3ccccc3)C(C)CC2(OC(C)=O)C(OC(C)=O)C(C)/C=C/C(C)(C)C1OC(C)=O (centres undefined)
inactive: outcome [1] inactive [at 17.4 µM] | outcome [2] inactive [at 17.4 µM] | Potency [3] | Potency [4] | outcome [5] | Potency [6] | Potency [7] | Potency [8] | Potency [9] | Potency [10] | Potency [11] | Potency [12] | Potency [13] | Potency [14]

COc1cccc(OC)c1-c1ccc(C[C@H](NC(=O)c2c(Cl)cccc2Cl)C(=O)O)cc1
inactive: outcome [1] | outcome [2] | Potency [3] | Potency [4] | outcome [5] | Potency [6] | Potency [7] | Potency [8] | Potency [9] | Potency [10] | Potency [11] | Potency [12] | Potency [13] | Potency [14]

CC1CC2OCC3(O)CCC(O)C(C14CC(c1ccoc1)OC4=O)C23CO (centres undefined)
inactive: outcome [1] | outcome [2] | Potency [3] | Potency [4] | outcome [5] | Potency [6] | Potency [7] | Potency [8] | Potency [9] | Potency [10] | Potency [11] | Potency [12] | Potency [13] | Potency [14]

C/C=C/C=C/C(O)=C1/C(=O)[C@]2(C)C3/C(=C(O)/C=C/C=C/C)C(=O)C4(C)C1[C@]1(C)O[C@@]4(O)[C@@]3(C)O[C@@]12O
inactive: outcome [1] inactive [at 17.4 µM] | outcome [2] inactive [at 17.4 µM] | Potency [3] | Potency [4] | outcome [5] | Potency [6] | Potency [7] | Potency [8] | Potency [9] | Potency [10] | Potency [11] | Potency [12] | Potency [13] | Potency [14]

CCN(CCN(C)C)C(=O)CNCc1cc(C(N)=O)ccn1
inactive: outcome [1] | outcome [2] | Potency [3] | Potency [4] | outcome [5] | Potency [6] | Potency [7] | Potency [8] | Potency [9] | Potency [10] | Potency [11] | Potency [12] | Potency [13] | Potency [14]

CC(=O)OCC(Cc1ccccc1)NC(=O)C(Cc1ccccc1)NC(=O)c1ccccc1 (centres undefined)
inactive: outcome [1] inactive [at 17.4 µM] | outcome [2] inactive [at 17.4 µM] | Potency [3] | Potency [4] | outcome [5] | Potency [6] | Potency [7] | Potency [8] | Potency [9] | Potency [10] | Potency [11] | Potency [12] | Potency [13] | Potency [14]

C/C(=C\CCC(C)CCO)C(=O)OC[C@H]1O[C@@H](O[C@@H]2OC=C(C(=O)O)[C@H]3CC[C@](C)(O)[C@@H]23)C(O)[C@@H](O)C1O (some centres undefined)
inactive: outcome [1] inactive [at 17.4 µM] | outcome [2] inactive [at 17.4 µM] | Potency [3] | Potency [4] | outcome [5] | Potency [6] | Potency [7] | Potency [8] | Potency [9] | Potency [10] | Potency [11] | Potency [12] | Potency [13] | Potency [14]

COc1cc(C)c(C(=O)OC2C(C)OC(OC3CCC(C)C4C3C=C(C)C3/C(C)=C\CC/C(C)=C/C5(C)C=C(C(=O)O)C(C)CC56OC(=O)/C(=C(\O)C34C)C6=O)C(O)C2O)c(OC)c1 (centres undefined)
inactive: outcome [1] inactive [at 9.27 µM] | outcome [2] inactive [at 9.27 µM] | activity change, negative = cytotoxicity [3] 17.6% [at 11.6 µM] | activity change, negative = cytotoxicity [4] 11.9% [at 11.6 µM] | activity change, negative = cytotoxicity [5] 0.731% [at 11.6 µM] | activity change, negative = cytotoxicity [6] 6.73% [at 11.6 µM] | activity change, negative = cytotoxicity [7] -3.64% [at 11.6 µM] | activity change, negative = cytotoxicity [8] 6.05% [at 11.6 µM] | activity change, negative = cytotoxicity [9] -0.361% [at 11.6 µM] | activity change, negative = cytotoxicity [10] 2.6% [at 11.6 µM] | activity change, negative = cytotoxicity [11] -4.04% [at 11.6 µM] | activity change, negative = cytotoxicity [12] -6.42% [at 11.6 µM] | activity change, negative = cytotoxicity [13] 1.13% [at 11.6 µM] | activity change, negative = cytotoxicity [14] 1.96% [at 11.6 µM]
